Most compounds without a hit are left out; they make up all but 2.4% or so of the library.
Pol eta inh-1: inhibitors of human DNA polymerase eta. Potency, µM (doses to about 114 µM), for the others: at the highest dose activity change, negative = inhibition, hits mostly inhibitors. recombinant Pol eta, fluorescent DNA replication assay. Q9Y253. 1.2% of 390,000 active; further: on the % scale 0 is the no-effect control and ±100 the full control effect
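Pol eta at 10 nM preincubated with compounds 15 min at room temperature; reaction started with fluorescent substrate (50 nM final) and read kinetically at 0 and 10 min.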
KAT2A inh: inhibitors of human GCN5L2 histone acetyltransferase | Q92830 | GCN5L2 HAT assay, ThioGlo1 CoA-SH fluorescence | Potency, µM (highest dose often 58.9 µM), for the others: top-dose activity change, negative = inhibition, hits mostly inhibitors | 0.21% of 390,000 active; further: on the % scale 0 is the no-effect control and ±100 the full control effect
Target sequence (Q92830 whole entry, looked up): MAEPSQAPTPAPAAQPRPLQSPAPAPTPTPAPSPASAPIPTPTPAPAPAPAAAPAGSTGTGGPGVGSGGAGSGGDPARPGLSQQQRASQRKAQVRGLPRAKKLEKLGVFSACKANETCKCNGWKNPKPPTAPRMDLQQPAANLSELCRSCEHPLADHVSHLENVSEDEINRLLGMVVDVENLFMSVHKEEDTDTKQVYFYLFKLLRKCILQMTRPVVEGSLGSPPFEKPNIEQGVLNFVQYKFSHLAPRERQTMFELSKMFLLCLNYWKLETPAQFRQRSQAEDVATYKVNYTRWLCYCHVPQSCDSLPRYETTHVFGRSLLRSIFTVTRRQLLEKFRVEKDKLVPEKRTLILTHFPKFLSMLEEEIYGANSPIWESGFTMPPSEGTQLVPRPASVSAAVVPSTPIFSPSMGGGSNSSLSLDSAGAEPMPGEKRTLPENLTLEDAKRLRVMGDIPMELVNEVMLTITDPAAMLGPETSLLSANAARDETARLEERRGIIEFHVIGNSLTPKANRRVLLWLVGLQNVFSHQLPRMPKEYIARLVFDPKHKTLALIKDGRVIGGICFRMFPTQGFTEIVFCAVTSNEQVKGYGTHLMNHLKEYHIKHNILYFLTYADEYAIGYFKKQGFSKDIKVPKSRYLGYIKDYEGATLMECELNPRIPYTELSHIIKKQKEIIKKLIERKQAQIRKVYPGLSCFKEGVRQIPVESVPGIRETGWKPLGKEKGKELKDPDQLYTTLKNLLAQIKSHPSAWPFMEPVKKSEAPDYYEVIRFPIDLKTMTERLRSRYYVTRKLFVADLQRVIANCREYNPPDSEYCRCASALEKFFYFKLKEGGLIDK
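GCN5L2 (20nM final) in 50mM HEPES, 0.1mM EDTA pH 7.5, 0.01% Tween-20 was preincubated 15 min at room temperature with compound, then given ThioGlo1 (50uM), H3(1-25) peptide (75uM) and acetyl-CoA (70uM); CoA-thiol fluorescence (Ex340/Em540) was read at 0 and 20 min.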
Pol kappa inh-1: DNA polymerase kappa (human) inhibition. purified Pol kappa, fluorescent DNA synthesis assay, 10 min. Potency, µM (titrated, usually from 107 µM), inactives show at the top dose activity, negative = inhibition, most hits filed as inhibitors. 0.53% of 400,000 active; further: on the % scale 0 is the no-effect control and ±100 the full control effect
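Readout: fluorescence, taken kinetically at 0 and 10 min. Conditions: 10 nM Pol kappa, 15 min RT compound preincubation, 50 nM substrate final. Controls: enzyme-free buffer wells.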
Pol beta inh: blocks human DNA polymerase beta activity | Pol beta primer extension/strand displacement, fluorescence kinetic | Potency, µM (series often up to 114 µM), inactives show at the highest dose activity change, negative = inhibition, actives largely listed as inhibitors | 1.3% of 340,000 active; further: on the % scale 0 is the no-effect control and ±100 the full control effect
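Reaction started by 50 nM substrate onto compound-treated Pol beta (10 nM, 15 min preincubation, room temperature); plates read at 0 min and 10 min. Normalized concentration-effect data fitted by four-parameter Hill equation.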
GLS inh: glutaminase GLS (human) inhibition; 0.21% of 410,000 active; O94925; GLS enzymatic activity, qHTS titration; AID 624170; Potency, µM (titrated, usually from 45.5 µM), without a hit: at the highest dose activity change, negative = inhibition, most hits filed as inhibitors; further: on the % scale 0 is the no-effect control and ±100 the full control effect
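Two-point fluorescence kinetic (t0, 30 min RT) for hKGA; glutamate detected via glutamate oxidase–HRP–Amplex Red. Substrate: 1 mM L-glutamine solution; buffer 45 mM KH2PO4, pH 8.2.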
POLI inh: inhibitors of human DNA polymerase iota | Q9UNA4 | Pol iota fluorescent replication assay, 10 min | Potency, µM (titrated, usually from 115 µM), without a hit: at the top dose activity, negative = inhibition, actives largely listed as inhibitors | 1% of 390,000 active | AID 588590
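Pol iota at 10 nM preincubated 15 min with compounds at room temperature; reaction started with fluorescent substrate, 50 nM final. Fluorescence read kinetically at 0 and 10 min; buffer-only wells as negative control.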
TbPGK inh: TbPGK inhibition, hit validation; 79% of 500 active; shares compounds with Pol kappa inh-1; Potency, µM (top dose mostly 57.5 µM), for inactives: top-dose activity change, negative = inhibition, hits mostly inhibitors; TbPGK coupled GAPDH assay, Kinase-Glo luminescence; further: on the % scale 0 is the no-effect control and ±100 the full control effect; nearly all actives have a fitted effect of over 65% in size
POLI cherry-pick: Human Pol iota inhibitor confirmatory assay; Potency, µM, usual class: inhibitors; 77% of 1,500 active; shares compounds with Pol kappa inh-1; AID 720496; Pol iota primer extension, TAMRA/BHQ fluorescence
Pol kappa inh-2: confirmation of human DNA polymerase kappa inhibitors; purified Pol-kappa, fluorescent strand-displacement substrate; Potency, µM, actives largely listed as inhibitors; 76% of 920 active; shares compounds with Pol eta inh-1; AID 720501
Pol eta inh-2: Pol eta (human) inhibition, cherry-pick confirmation; shares compounds with Pol eta inh-1; Pol eta primer extension, TAMRA/BHQ fluorescence, 10 min; Potency, µM, most hits filed as inhibitors; 64% of 2,600 active; AID 720502
Starred values were filed as active, the others as inactive; ? = inconclusive; · = no result given; [ ] = dose if it differs, or a comment. The call rests on the fitted dose curve; in most records, active means well fitted curve in the direction sought with a large enough effect; inconclusive means small, poorly fitted or top-dose-only effect, or another doubt; inactive means no such curve, though single readings can be large; an effect the other way counts as inactive or inconclusive. Potency means the concentration at half of the fitted maximal effect.

SMILES	Pol eta inh-1	KAT2A inh	Pol kappa inh-1	Pol beta inh	GLS inh	POLI inh	POLI cherry-pick	Pol eta inh-2	others
COc1ccc(-n2c(O)c(/C=C/C=Nc3ccccc3)c(=O)[nH]c2=O)cc1	20µM*	-12%	-11%	21%	18%	?	60*	76*	Pol kappa inh-2=38*
O=C1NC(=S)NC(=O)C1=Cc1ccc2c(c1)CCN2CCCCl	2µM*	3%	10µM*	?	10µM*	?	·	·	TbPGK inh=2.3µM*
Cc1csc2nc(COC(=O)c3ccccc3NC(=O)c3ccc(F)cc3)cc(=O)n12	-11%	12%	0%[60.1 µM]	33%	7%	-3%	·	·
Cc1ccc(/C=C2/C(=O)NC(=O)N(CCc3ccc(F)cc3)C2=O)o1	?	-14%	-19%	16%	1%	?	·	·
Cc1cccc2c1=NC(=O)/C(=C/c1c(O)[nH]c(=O)[nH]c1=O)C=2	-13%	-6%	2%	0%	18%	-7%	·	·
CN(C)c1ccc(/C=C2/C(=O)NC(=O)N(Cc3ccco3)C2=O)cc1	6.3µM*	-9%	35µM*	?	-26%	16µM*	67*	38*	Pol kappa inh-2=30*
O=C1NC(=O)N(CCc2ccc(F)cc2)C(=O)/C1=C/c1ccco1	20µM*	28µM*	?	3.2µM*	0%	13µM*	67*	48*	TbPGK inh=8.2µM*
Cc1cccc(N(C)S(=O)(=O)c2cc(-c3cnc(C4CC4)o3)ccc2C)c1	·	-2%	2%[60.1 µM]	-19%	-4%	?	·	·
CCn1nc(/C=C/c2ccccc2)nc2c(=O)n(C)c(=O)nc1-2	0.79µM*	-2%	1%	-11%	-4%	-92%	0.75*	0.76*	TbPGK inh=0.52µM*
COc1ccc(CN2CCN(C(=O)Cn3c(=O)oc4cc(Cl)ccc43)CC2)c(OC)c1OC	?	-3%	12%	-19%	-13%	18%	·	·
C[C@H](N)C(=O)NCC(=O)N[C@H]1CSSC[C@@H](C(=O)O)NC(=O)[C@H](CO)NC(=O)[C@H]([C@@H](C)O)NC(=O)[C@H](Cc2ccccc2)NC(=O)[C@H]([C@@H](C)O)NC(=O)[C@H](CCCCN)NC(=O)[C@@H](Cc2c[nH]c3ccccc23)NC(=O)[C@H](Cc2ccccc2)NC(=O)[C@H](Cc2ccccc2)NC(=O)[C@H](CC(N)=O)NC(=O)[C@H](CCCCN)NC1=O	·	-19%	14%[60.1 µM]	·	·	·	·	·
CCOC(=O)C1CCCN(c2ccc([N+](=O)[O-])c3nonc23)C1 (stereo not drawn)	35µM*	-16%	25µM*	14µM*	14%	56µM*	38*	76*	Pol kappa inh-2=84*
O=C1NC(=O)N(c2ccccc2)C(=O)/C1=C/c1ccc(Sc2ccccc2)o1	?	24%	?	36%	17%	14%	·	·
CCOc1ccc(-n2c(/C=C/c3ccccc3)nc3ccccc3c2=O)cc1	-13%	-12%	-9%[60.1 µM]	0%	21%	5%	·	·
O=C1NC(=O)N(c2ccccc2)C(=O)/C1=C\c1ccccc1[N+](=O)[O-]	-6%	-3%	-15%	0%	-17%	?	·	·
CCN1C(=O)C(=C2C=C(C)N(Cc3ccco3)C(C)=C2)C(=O)N(CC)C1=S	-17%	-6%	-5%	3%	0%	37%	·	·
O=C(c1cccc2ccccc12)C1CCCN(C2CCC2)C1 (stereo not drawn)	?	-5%	?	-10%	1%	?	·	?
COc1ccc(CN2C(=O)NC(=O)/C(=C\c3ccco3)C2=O)cc1	8.9µM*	?	25µM*	13µM*	-5%	?	27*	27*
O=c1[nH]c(O)c(C=Nc2ccc(Cl)cc2Cl)c(=O)[nH]1	-13%	2%	-1%	?	3%	45%	·	·
COc1ccc(CN2C(=O)NC(=O)/C(=C/c3ccc([N+](=O)[O-])s3)C2=O)cc1	14µM*	?	22µM*	22µM*	-22%	?	24*	5.4*
CCN1C(=O)C(=C/C=C/c2ccco2)C(=O)N(CC)C1=S	3.5µM*	-8%	?	14µM*	7.1µM*	?	17*	7.6*	TbPGK inh=29µM*;Pol kappa inh-2=7.5*
O=C1NC(=S)N(c2ccccc2)C(=O)/C1=C/c1ccco1	0.79µM*	?	2.5µM*	10µM*	?	1.6µM*	0.47*	0.76*	TbPGK inh=0.33µM*;Pol kappa inh-2=0.67*
CC(C)N1C(=O)/C(=C/C=C/c2ccco2)C(=O)N(Cc2ccco2)C1=O	2.5µM*	?	22µM*	22µM*	?	?	19*	9.5*
CCOc1cccc(N2C(=O)/C(=C/c3ccco3)C(=O)NC2=S)c1	3.2µM*	?	22µM*	7.9µM*	?	?	9.5*	15*	TbPGK inh=9.2µM*
CC(C)CS(=O)(=O)C1=NN2C(=N)/C(=C\c3ccc(OC(=O)c4ccco4)cc3)C(=O)N=C2S1	20µM*	?	?	45µM*	8%	14µM*	75*	24*
SMILES	Pol eta inh-1	KAT2A inh	Pol kappa inh-1	Pol beta inh	GLS inh	POLI inh	POLI cherry-pick	Pol eta inh-2	others
On1ccccc1=S	1%	13µM*	-6%	·	50%	?	·	·
CCC1(C)CC(C(N)=S)CCO1 (stereo not drawn)	-15%	?	4%	-1%	?	?	·	·
Cc1ccc(-c2nc(S(=O)(=O)c3ccc(C)cc3)c(SCC(=O)Nc3ccc(F)cc3)o2)cc1	-30%	0%	-5%	?	6%	-2%	·	·
Cc1nc2sccc2c(=O)n1-c1ccccc1Cl	-8%	-7%	4%	1%	0%	7%	·	·
CC1CCN(C(=O)c2ncn(C)c2C(=O)N2CCC(C)CC2)CC1	-10%	-5%	12%	·	-1%	?	·	·
O=C(O)CCn1cc(C=C2C(=O)NC(=S)NC2=O)c(-c2cc3ccccc3oc2=O)n1	20µM*	1%	?	-25%	?	40µM*	67*	30*
O=C1NC(=O)N(c2ccccc2F)C(=O)/C1=C/c1ccc(Sc2nc3ccccc3[nH]2)o1	20µM*	?	22µM*	22µM*	?	?	·	30*	Pol kappa inh-2=27*

From PubChem BioAssay
